Bioassay records: PubChem BioAssay, National Center for Advancing Translational Sciences (NCATS)
Most compounds without a hit are left out; they make up all but 2.7% or so of the library.
IP6K1 inh = IP6K1 kinase inhibition; Q92551; IP6K1 kinase, ADP-Glo luminescence, 2 h; stronger effect = lower value; activity change, % (series mostly up to about 58 µM); 0.81% of 140,000 active; in the data active = activity change below about -25%
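ADP-Glo luminescence measures ADP made by human IP6K1 during a 2 h RT reaction with ATP/IP6 (mix at 1.3 mM/130 uM); top library doses 57.5 and 19.1 uM final.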
KDM5B inh = KDM5B demethylase inhibition; Q9UGL1; KDM5B demethylase, FDH-coupled NADH fluorescence (FDH is formaldehyde dehydrogenase); Potency, µM (series often up to 57.7 µM), actives largely listed as inhibitors; 2.6% of 220,000 active; AID 1347165; active = well fitted inhibition curve with a large enough effect; inconclusive = small, poorly fitted or top-dose-only effect; inactive = no such curve, though single readings can be large or run the other way; note: nearly all actives have a fitted effect of over 70% in size
Target sequence (Q9UGL1 whole entry, looked up): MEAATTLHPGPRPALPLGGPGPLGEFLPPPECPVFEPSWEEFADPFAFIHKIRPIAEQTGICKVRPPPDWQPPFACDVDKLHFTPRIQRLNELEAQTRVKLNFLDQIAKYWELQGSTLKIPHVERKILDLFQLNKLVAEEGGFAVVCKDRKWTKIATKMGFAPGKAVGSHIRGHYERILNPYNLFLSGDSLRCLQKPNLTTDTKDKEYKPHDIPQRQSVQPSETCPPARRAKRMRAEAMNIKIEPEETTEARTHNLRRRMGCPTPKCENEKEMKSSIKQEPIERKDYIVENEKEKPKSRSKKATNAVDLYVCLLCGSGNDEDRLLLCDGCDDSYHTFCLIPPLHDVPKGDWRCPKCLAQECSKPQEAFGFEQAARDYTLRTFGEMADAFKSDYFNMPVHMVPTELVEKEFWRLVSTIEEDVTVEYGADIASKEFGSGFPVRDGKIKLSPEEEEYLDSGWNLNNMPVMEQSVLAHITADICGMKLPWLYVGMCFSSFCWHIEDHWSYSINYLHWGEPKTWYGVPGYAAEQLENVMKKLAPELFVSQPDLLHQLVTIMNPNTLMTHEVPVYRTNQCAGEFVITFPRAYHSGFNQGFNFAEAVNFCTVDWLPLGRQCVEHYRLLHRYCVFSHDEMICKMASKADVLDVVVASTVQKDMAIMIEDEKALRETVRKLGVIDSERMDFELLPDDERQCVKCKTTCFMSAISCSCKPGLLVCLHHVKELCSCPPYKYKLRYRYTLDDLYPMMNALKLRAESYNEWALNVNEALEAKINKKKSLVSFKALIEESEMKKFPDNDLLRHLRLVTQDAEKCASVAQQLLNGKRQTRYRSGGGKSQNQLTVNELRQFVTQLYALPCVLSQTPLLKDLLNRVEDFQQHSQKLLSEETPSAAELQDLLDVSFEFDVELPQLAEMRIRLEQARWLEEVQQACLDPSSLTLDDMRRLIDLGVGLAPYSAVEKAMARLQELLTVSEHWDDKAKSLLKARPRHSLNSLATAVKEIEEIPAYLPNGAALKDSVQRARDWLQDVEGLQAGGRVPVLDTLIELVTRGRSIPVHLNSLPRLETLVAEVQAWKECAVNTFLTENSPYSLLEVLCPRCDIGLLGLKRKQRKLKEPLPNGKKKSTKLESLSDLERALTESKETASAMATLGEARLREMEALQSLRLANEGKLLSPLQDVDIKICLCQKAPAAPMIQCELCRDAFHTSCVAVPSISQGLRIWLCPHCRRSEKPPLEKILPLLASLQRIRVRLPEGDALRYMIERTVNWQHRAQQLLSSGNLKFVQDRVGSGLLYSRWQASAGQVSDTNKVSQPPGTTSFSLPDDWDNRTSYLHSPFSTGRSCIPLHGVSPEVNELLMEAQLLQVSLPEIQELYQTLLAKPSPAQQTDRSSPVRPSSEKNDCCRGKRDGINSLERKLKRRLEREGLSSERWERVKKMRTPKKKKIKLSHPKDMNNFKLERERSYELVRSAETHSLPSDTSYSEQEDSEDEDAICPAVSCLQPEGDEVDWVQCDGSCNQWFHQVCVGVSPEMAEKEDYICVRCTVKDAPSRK
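qHTS format, multiple compound concentrations. Buffer 50 mM HEPES pH 7.5/0.01% Tween-20; 200 nM KDM5BΔAP final; 10 min compound preincubation; substrate-mix levels 12.5 µM peptide, 25 µM α-KG, 0.25 mM NAD⁺; 30 min RT; ΔRFU.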
Large screens that a line does not name were inactive.

N#Cc1cccc(-c2ccnc(N[C@H]3CO[C@H]4[C@@H]3OC[C@@H]4NC(=O)C3CCCCC3)n2)c1	KDM5B inh 35µM
CCOc1ccccc1-c1noc(-c2nnn3c2COC(c2ccc(F)cc2)C3)n1 (stereo unspecified)	KDM5B inh inconclusive
COCCC(=O)N1CCCCCCNC(=O)[C@@H]2C[C@@H](C(=O)N3CCN(c4ccccn4)CC3)C[C@@H]21	KDM5B inh inconclusive
CCSc1ncc(-c2c(-c3ccccc3)ncn2CC[C@@H](C)CO)cn1	KDM5B inh 14µM
CC(C)N1CC(C(=O)NCc2cccc(Cl)c2)NC1=O (stereo unspecified)	none (no result: KDM5B inh)
O=S(=O)(NCc1ccc(Cl)cc1)c1ccc(N2CCCCS2(=O)=O)cc1	none
Cc1noc2c(NCC3CCOCC3)cc(-c3ccc(F)cc3)nc12	KDM5B inh inconclusive
CC1(C)[C@H](Cc2cc(-c3ccc(F)cc3)on2)C[C@@H]1NCc1cccnc1	none
O=c1[nH]c(=O)n(Cc2ccccc2)c2c1CN(Cc1ccco1)CN2	none (no result: IP6K1 inh)
COCCNC(=O)c1cn2ccnc(-c3ccc(OC)cc3)c2n1	KDM5B inh 20µM
COC[C@@H]1CN(c2cnccn2)C[C@H]1C(=O)NCc1ccccc1F	KDM5B inh 20µM
CCOc1ccc(NC(=O)COc2ncnc3ccc(Br)cc23)c([N+](=O)[O-])c1	none (no result: IP6K1 inh)
O=C(NCc1ccccc1)C1CCCN(Cc2cccc(-c3ccsc3)c2)C1 (stereo unspecified)	none (no result: KDM5B inh)
COc1ccc2[nH]c(=O)c(CCC(=O)N3CCN(c4ccccn4)CC3)cc2c1	KDM5B inh inconclusive
CS(=O)(=O)c1ccc(C(=O)N(Cc2ccco2)Cc2cccs2)cc1	none (no result: IP6K1 inh)
CNC(=O)CCn1ncc2cc(OCc3ccccc3-c3ccc(OC)cc3)ccc21	KDM5B inh 32µM
Cc1ccc(C(CC(=O)N2CCc3ccccc3C2)c2cn(C)c3ccccc23)cc1 (stereo unspecified)	KDM5B inh 17.8µM
CC1CCN(C(=O)c2ccc(-c3ccc(N4CCSCC4)nc3)cc2)CC1	KDM5B inh 28.2µM
COCCN1Cc2ccc(Nc3ccc(OC)cc3)nc2C(C)(C(=O)NC(C)C)C1 (stereo unspecified)	none
CCn1cc(-c2ccc(Cl)cc2)cc1C(=O)N1CCN(c2ccccn2)CC1	KDM5B inh inconclusive
O=C(NC1CC1)c1cccn2cncc12	KDM5B inh inconclusive
Cc1ccc2c(n1)N(C)[C@H](CO)CCN(Cc1ccc(C#N)cc1)C2	KDM5B inh inconclusive
CCOc1ccc(NC(=O)CSc2nc(-c3ccc(OC)cc3)nc3c2Cc2c(CO)cnc(C)c2O3)cc1	none
O=C(NCc1ccc(Cl)cc1)C1CCCN(c2ccnc3ccnn23)C1 (stereo unspecified)	none (no result: KDM5B inh)
Cc1noc(-c2cn(C3CCN(C(=O)c4cccc5[nH]ccc45)CC3)nn2)n1	KDM5B inh inconclusive
COc1ccc(CCC(=O)N2CCN(C(=O)c3nnn4c3COC(c3ccccc3)C4)CC2)cc1 (stereo unspecified)	none
COc1ccc(-c2cnc3[nH]cc(CC(=O)NCCN(C)C)c3c2)cc1	KDM5B inh 40µM
COc1ccc(OCC2(C)COc3ccc(C(=O)NCC(C)C)cc3N2)cc1 (stereo unspecified)	KDM5B inh 25µM
COc1cc(NC(=O)c2cc3ccccc3oc2=O)cc(OC)c1OC	none (no result: IP6K1 inh)
COc1ccccc1C(=O)N1CCCn2nc(C)c(-c3ccccc3N3CCCC3)c21	KDM5B inh 13µM
Cc1ccc2c(C(=O)N3CCN(CC(C)C)CC3)cc(NC(=O)C3CCC3)cc2n1	KDM5B inh 22.4µM
c1cncc(-c2cc(-c3cccc4cc[nH]c34)cn3cncc23)c1	KDM5B inh 35.5µM
COCCNc1nc2c(S(=O)(=O)c3ccc(C(C)C)cc3)nnn2c2ccccc12	KDM5B inh inconclusive
O=[N+]([O-])c1ccc(-c2nc(N3CCCCCC3)c3ccccc3n2)cc1	none (no result: IP6K1 inh)
CC(C)Cc1nc2nccc(-c3ccsc3)n2n1	KDM5B inh 28.2µM
CCc1nc(C)c(C(=O)Nc2nn(C)c3cccc(N4CCOC4=O)c23)o1	none
CSCCC(NC(=O)[C@@H](NC(=O)c1ccc(C)cc1)C(C)C)c1nnc2ccccn12 (stereo partly specified)	none (no result: IP6K1 inh)
CCN(CC)Cc1nnc2cc(-c3nc(-c4ccccc4)no3)ccn12	KDM5B inh 20µM
Cc1cccc(-n2c(=O)c3ccccc3n(Cc3ccccc3C#N)c2=O)c1	none
O=C(Nc1ccc(Br)cc1F)Nc1c(NC2CCCC2)c2ccccc2oc1=O	none (no result: IP6K1 inh)
COC[C@@H]1CN(c2ncccn2)C[C@H]1C(=O)Nc1ccc(OC)nc1	KDM5B inh 25µM
COCCNC(=O)Cc1c[nH]c2ncc(-c3ccccc3C)cc12	KDM5B inh inconclusive
COc1ccc(-c2cc(C(=O)Nc3nnc(C)s3)no2)cc1	none (no result: IP6K1 inh)
